Measured values: PubChem BioAssay (NCI)
This is part of a sample that, as a whole, favours compounds with a hit. Of some 79,000 tested, about 15% had one in any assay. Activity calls are given as the source filed them. Cut-off read from the data, not from the text of the source: active = growth inhibition above about 70%; inactive = the rest.

Tests used:
[1] = NCI Yeast Anticancer Drug Screen. Data for the rad52 strain (AID 147);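 note: 0% = growth of vehicle-treated control cultures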; conditions: S. cerevisiae rad52 mutant growth inhibition, active compounds read high
Method in brief: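 The repair-mutant yeast strain was incubated with compounds, then growth was read and inhibition derived relative to vehicle.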

[2] = NCI Yeast Anticancer Drug Screen. Data for the wt1 strain (AID 149);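 note: 0% = growth of vehicle-treated wt1 cultures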; conditions: S. cerevisiae wt1 strain (SPY 50644) growth inhibition, active compounds read high
Method in brief: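 Each compound is tested on wt1 yeast and the loss of growth versus vehicle gives the inhibition value.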

[3] = NCI Yeast Anticancer Drug Screen. Data for the rad50EPP+ strain (AID 151);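 note: 0% = growth of vehicle-treated control cultures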; conditions: S. cerevisiae rad50 mutant strain, active compounds read high
Method in brief: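 Vehicle-normalised growth inhibition; rad50EPP+ yeast strain, altered in DNA damage repair, compound-treated.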

[4] = NCI Yeast Anticancer Drug Screen. Data for the mgt1 strain (AID 153); conditions: S. cerevisiae mgt1 mutant growth inhibition, active compounds read high
Method in brief: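 Vehicle-normalized growth inhibition is determined in mgt1 yeast, a strain selected for a defined alteration in DNA repair or cell cycle control.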

[5] = NCI Yeast Anticancer Drug Screen. Data for the rad50 strain (AID 155);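 note: 0% = growth of vehicle-only cultures of the same strain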; conditions: S. cerevisiae rad50 strain growth inhibition, active compounds read high
Method in brief: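 Vehicle-treated cultures provide the reference for the growth inhibition reported for compound-exposed, repair-deficient yeast.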

[6] = NCI Yeast Anticancer Drug Screen. Data for the mec2-1 strain (AID 157); conditions: S. cerevisiae mec2-1 strain, active compounds read high
Method in brief: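 Mutant yeast (mec2-1) grown with compound; growth inhibition relative to vehicle control reported.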

[7] = NCI Yeast Anticancer Drug Screen. Data for the sgs1 mgt1 strain (AID 161);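 note: 0% = growth of cultures given vehicle only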; conditions: S. cerevisiae sgs1 mgt1 strain, active compounds read high
Method in brief: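 Percent growth inhibition was derived by comparing compound-exposed mutant yeast with vehicle-exposed cultures. The strain carries alterations in DNA damage repair.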

[8] = NCI Yeast Anticancer Drug Screen. Data for the CLN2oe strain (AID 163);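 note: 0% = growth of vehicle-only control cultures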; conditions: S. cerevisiae CLN2oe strain, active compounds read high
Method in brief: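 Compounds are applied to yeast harbouring a defined cell-cycle control change; reduced growth compared with vehicle-treated controls gives the value.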

[9] = NCI Yeast Anticancer Drug Screen. Data for the cln2 rad14 strain (AID 165);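 note: 0% = growth equal to vehicle treated cultures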; conditions: S. cerevisiae cln2 rad14 strain, active compounds read high
Method in brief: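 Readout is yeast growth inhibition versus vehicle-treated controls, using a strain with cln2 and rad14 alterations exposed to compound.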

[10] = NCI Yeast Anticancer Drug Screen. Data for the bub3 strain (AID 167); conditions: S. cerevisiae bub3 mutant strain, active compounds read high
Method in brief: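 Mutant yeast screening strain plus compound; vehicle-treated cultures serve as the 0% inhibition reference.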

[11] = NCI Yeast Anticancer Drug Screen. Data for the mlh1 strain (AID 171);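 note: 0% = growth of vehicle-treated control cultures of the same strain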; conditions: S. cerevisiae mlh1 strain growth inhibition, active compounds read high
Method in brief: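 Measured: yeast growth. Reference: vehicle-treated controls. Organism: strain with a defined alteration affecting DNA damage repair or cell cycle control, treated with compound.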

[12] = NCI Yeast Anticancer Drug Screen. Data for the sgs1 strain (AID 173);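 note: 0% = growth of vehicle-only control cultures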; conditions: S. cerevisiae sgs1 mutant, active compounds read high
Method in brief: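 Each compound was added to cultures of the altered yeast strain. Growth was recorded, and inhibition was derived by comparison with vehicle controls.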

[13] = NCI Yeast Anticancer Drug Screen. Data for the mlh1 rad18 strain (AID 175); conditions: S. cerevisiae mlh1 rad18 strain growth inhibition, active compounds read high
Method in brief: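 Genetically defined yeast (DNA repair-deficient) exposed to compounds; growth inhibition determined relative to vehicle.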

[14] = NCI Yeast Anticancer Drug Screen. Data for the wt2 strain (AID 169); conditions: S. cerevisiae wt2 strain growth inhibition, active compounds read high
Method in brief: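 Against vehicle-treated controls, the growth of yeast exposed to each compound was compared, and the inhibition was recorded.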

[15] = NCI Yeast Anticancer Drug Screen. Data for the rad18 strain (AID 177); conditions: S. cerevisiae rad18 mutant growth inhibition, active compounds read high
Method in brief: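 Vehicle-treated cultures served as the baseline for scoring compound-induced growth inhibition in DNA-repair-mutant yeast.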

[16] = NCI Yeast Anticancer Drug Screen. Data for the rad14 strain (AID 159);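 note: 0% = growth of vehicle-treated control cultures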; conditions: S. cerevisiae rad14 strain growth inhibition, active compounds read high
Method in brief: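 Inhibition of growth is reported for a repair-deficient yeast mutant following compound treatment, calculated relative to cultures that received vehicle.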

[17] = at 5.0 µM (retest, dose inferred, filed as 0.5)
[18] = at 50.0 µM (retest, dose inferred, filed as 5.0)

Measured: growth inhibition

CC(=O)Nc1ccc2c(c1)-c1ccccc1C2=O
active: [1]; at 33.0 µM 70% | [1]; at 100.0 µM 95% | [3]; at 100.0 µM 78% | [4]; at 100.0 µM 76% | [5]; at 100.0 µM 95% | [6]; at 100.0 µM 70% | [11]; at 100.0 µM 82% | [12]; at 100.0 µM 81%
inactive: [1]; at 1.2 µM -1% | [1]; at 3.7 µM 1% | [1]; at 11.0 µM 10% | [2]; at 1.2 µM -2% | [2]; at 3.7 µM -1% | [2]; at 11.0 µM -48% | [2]; at 33.0 µM 6% | [2]; at 100.0 µM 45% | [3]; at 1.2 µM -2% | [3]; at 3.7 µM -4% | [3]; at 11.0 µM 2% | [3]; at 33.0 µM 25% | [4]; at 1.2 µM -5% | [4]; at 3.7 µM -4% | [4]; at 11.0 µM -5% | [4]; at 33.0 µM 1% | [5]; at 1.2 µM -2% | [5]; at 3.7 µM 19% | [5]; [17] 2% | [5]; at 11.0 µM 20% | [5]; at 33.0 µM 68% | [5]; [18] 54% | [5]; at 50.0 µM 67.8% | [6]; at 1.2 µM -1% | [6]; at 3.7 µM 2% | [6]; [17] 7% | [6]; at 11.0 µM 4% | [6]; at 33.0 µM 15% | [6]; [18] 15% | [6]; at 50.0 µM 6.9% | [7]; [17] -3% | [7]; [18] 6% | [7]; at 50.0 µM 2.4% | [8]; at 1.2 µM -6% | [8]; at 3.7 µM -8% | [8]; at 11.0 µM -8% | [8]; at 33.0 µM -9% | [8]; at 100.0 µM 13% | [9]; [17] -3% | [9]; [18] 11% | [9]; at 50.0 µM -39.4% | [10]; at 1.2 µM 0% | [10]; at 3.7 µM -3% | [10]; [17] -3% | [10]; at 11.0 µM -1% | [10]; at 33.0 µM 7% | [10]; [18] -4% | [10]; at 50.0 µM -20.4% | [10]; at 100.0 µM 66% | [11]; at 1.2 µM -2% | [11]; at 3.7 µM -2% | [11]; at 11.0 µM 1% | [11]; at 33.0 µM 13% | [12]; at 1.2 µM -5% | [12]; at 3.7 µM -8% | [12]; at 11.0 µM -9% | [12]; at 33.0 µM 8% | [13]; [17] 1% | [13]; [18] 20% | [13]; at 50.0 µM -1.15%

c1ccc(CCN2CCc3ccccc3C2)cc1
inactive: [1]; at 1.2 µM -1% | [1]; at 3.7 µM 0% | [1]; at 11.0 µM 10% | [1]; at 33.0 µM 12% | [1]; at 100.0 µM 19% | [2]; at 1.2 µM -1% | [2]; at 3.7 µM 4% | [2]; at 11.0 µM 4% | [2]; at 33.0 µM 6% | [2]; at 100.0 µM 4% | [3]; at 1.2 µM -3% | [3]; at 3.7 µM -3% | [3]; at 11.0 µM -1% | [3]; at 33.0 µM -4% | [3]; at 100.0 µM 0% | [4]; at 1.2 µM -2% | [4]; at 3.7 µM -3% | [4]; at 11.0 µM 4% | [4]; at 33.0 µM 6% | [4]; at 100.0 µM 16% | [5]; at 1.2 µM 1% | [5]; at 3.7 µM 2% | [5]; [17] -9% | [5]; at 11.0 µM 3% | [5]; at 33.0 µM 8% | [5]; [18] 49% | [5]; at 50.0 µM 43.9% | [5]; at 100.0 µM 10% | [6]; at 1.2 µM -3% | [6]; at 3.7 µM 1% | [6]; [17] -10% | [6]; at 11.0 µM 6% | [6]; at 33.0 µM 8% | [6]; [18] 1% | [6]; at 50.0 µM 12.8% | [6]; at 100.0 µM 8% | [7]; [17] -5% | [7]; [18] 49% | [7]; at 50.0 µM 49.8% | [8]; at 1.2 µM -3% | [8]; at 3.7 µM -9% | [8]; at 11.0 µM 12% | [8]; at 33.0 µM 28% | [8]; at 100.0 µM 41% | [9]; [17] -6% | [9]; [18] 21% | [9]; at 50.0 µM 33.7% | [10]; at 1.2 µM -1% | [10]; at 3.7 µM -1% | [10]; [17] 24% | [10]; at 11.0 µM 7% | [10]; at 33.0 µM 21% | [10]; at 50.0 µM 56.8% | [10]; at 100.0 µM 40% | [14]; at 1.2 µM -1% | [14]; at 3.7 µM 1% | [14]; at 11.0 µM 4% | [14]; at 33.0 µM 8% | [14]; at 100.0 µM 8% | [11]; at 1.2 µM -2% | [11]; at 3.7 µM 1% | [11]; at 11.0 µM 4% | [11]; at 33.0 µM 11% | [11]; at 100.0 µM 11% | [12]; at 1.2 µM -1% | [12]; at 3.7 µM 0% | [12]; at 11.0 µM 6% | [12]; at 33.0 µM 18% | [12]; at 100.0 µM 17% | [13]; [17] 11% | [13]; at 50.0 µM 21.9% | [15]; at 1.2 µM 0% | [15]; at 3.7 µM 1% | [15]; at 11.0 µM 8% | [15]; at 33.0 µM 13% | [15]; at 100.0 µM 10%
active: [10]; [18] 74% | [13]; [18] 71%

CCCCCCC(O)CNCc1ccnc2ccc(OC)cc12 (stereo unspecified)
active: [5]; at 50.0 µM 76.8%
inactive: [1]; at 1.2 µM 5% | [1]; at 3.7 µM 12% | [1]; at 11.0 µM 22% | [1]; at 33.0 µM 35% | [1]; at 100.0 µM 52% | [2]; at 1.2 µM 2% | [2]; at 3.7 µM 9% | [2]; at 11.0 µM 4% | [2]; at 33.0 µM 8% | [2]; at 100.0 µM 18% | [3]; at 1.2 µM 1% | [3]; at 3.7 µM 2% | [3]; at 11.0 µM 4% | [3]; at 33.0 µM 0% | [3]; at 100.0 µM 2% | [4]; at 1.2 µM 1% | [4]; at 3.7 µM 4% | [4]; at 11.0 µM 17% | [4]; at 33.0 µM 38% | [4]; at 100.0 µM 51% | [5]; at 1.2 µM 5% | [5]; at 3.7 µM 13% | [5]; [17] 8% | [5]; at 11.0 µM 11% | [5]; at 33.0 µM 31% | [5]; [18] 51% | [5]; at 100.0 µM 54% | [16]; at 1.2 µM 13% | [16]; at 3.7 µM 32%
